In PubChem BioAssay one finds z-score and composite z-score data, which are given here for eight compounds.

Activity calls are given as the source filed them. Unless noted, the rule behind the calls is not given here.

Experiment [1] in a line: resazurin metabolic signal in HepG2 cells – cell-based, resazurin fluorescence, 24 h, PK04 Diversity Set, profiling panel (AID 1172). The conditions noted are these: HepG2 viability, higher = more signal.
The nature of experiment [2]: budding yeast growth changes without added modifier – OD600, strain BY4716, 24 h, basal condition, primary screen (AID 1173). The conditions noted are these: S. cerevisiae BY4716 growth, OD600, 24 h; higher = more signal, called active from +8 up or from −8 down.
Experiment [3] is described as follows: viability profiling in MM1S myeloma cells – cell-based, resazurin fluorescence, basal, 24 h, PK04 Diversity Set, profiling panel (AID 1174).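 Note: MM1S multiple myeloma cell line.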 The following applies: higher = more signal, called active from +8 up or from −8 down.
Experiment [4] concerns the target Dihydroorotate dehydrogenase (quinone), mitochondrial (Plasmodium falciparum (isolate 3D7)) (UniProt Q08210). Description: inhibition of P. falciparum DHODH – biochemical, C-terminal His tag, absorbance 600 nm, primary screen (AID 1175).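 Note: recombinant parasite enzyme with a five histidine tag at its C terminus.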 The conditions noted are these: PfDHODH enzyme, DCIP absorbance 600 nm; higher = more signal, called active from +8 up or from −8 down.

A short description of experiment [5]: inhibition of PAO1 biofilm formation – strain PAO1, LB-PBS medium, absorbance 600 nm, primary screen (AID 1176). The following applies: P. aeruginosa PAO1 growth/biofilm, A600, 12 h; higher = more signal.
Experiment [6] in a line: growth modulation of vineyard yeast isolate – strain RM11-1a, OD600, basal, 24 h, primary screen (AID 1177).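 Note: cultures grown under basal conditions with no added stressor.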 The conditions noted are these: S. cerevisiae RM11-1a growth, OD600, 24 h; higher = more signal, called active from +8 up or from −8 down.
Experiment [7] in a line: growth of efflux-deficient E. coli DRC39 – strain DRC39, OD650, 24 h, E. coli filamentation inducers, primary screen (AID 1178).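 Note: growth measured as culture turbidity by optical density at 650 nm.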 The conditions noted are these: E. coli DRC39 acrAB, higher = more signal, called active from +8 up or from −8 down.
Experiment [8] in a line: growth of efflux-deficient E. coli DRC39 – strain DRC39, OD650, 48 h, E. coli filamentation inducers, primary screen (AID 1179).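 Note: screen aims at cell division blockers that make cells filament.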 The conditions noted are these: E. coli DRC39 delta-acrAB growth, higher = more signal, called active from +8 up or from −8 down.
Experiment [9] in a line: viability profiling in RPMI8226 myeloma cells – cell-based, resazurin fluorescence, basal, 24 h, PK04 Diversity Set, profiling panel (AID 1180).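 Note: RPMI8826 multiple myeloma cell line at 5000 cells per well.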 The conditions noted are these: higher = more signal.
Experiment [10] has as its target E3 ubiquitin-protein ligase XIAP (Homo sapiens) (UniProt P98170). Nature of the experiment: small molecules binding XIAP protein – biophysical, small-molecule microarray, fluorescence 635 nm, primary screen (AID 1181).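 Note: score merges 667 nm emission and signal to noise over triplicate slides.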 The conditions noted are these: higher = more signal.
For experiment [11], the system named is XIP peptide (Xip251-270) binding. Description: XIP fragment 251-270 binding compounds – biochemical, small-molecule microarray, fluorescence 635/667 nm, 0.1 µg/mL protein, primary screen (AID 1182). The following applies: fluorescent protein binding, 635 nm, higher = more signal, called active from +8 up or from −8 down.
The subject of another experiment is XIP peptide (Xip251-270). Description: compounds binding XIP fragment 251-270 – biochemical, small-molecule microarray, fluorescence 635/667 nm, 0.5 µg/mL protein, primary screen (AID 1183). The conditions noted are these: fluorescence 635 nm, higher = more signal.
Experiment [12] in a line: blood-stage malaria parasite viability loss – strain 3D7, DAPI fluorescence, 100 nL, primary screen (AID 1184).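 Note: parasites grown inside human red blood cells in medium with human serum.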 The following applies: P. falciparum 3D7 growth, 3 d, higher = more signal.
Experiment [13] concerns the target Homeobox protein Hox-A13 (Mus musculus) (UniProt Q62424). Description: disruptors of Hoxa13 oligonucleotide interaction – biochemical, fluorescence polarization, labeled oligonucleotide, primary screen (AID 1185). The conditions noted are these: Hoxa13:DNA binding, 15 min, higher = more signal, called active from +8 up or from −8 down.

Chain of Dihydroorotate dehydrogenase (quinone), mitochondrial (Plasmodium falciparum (isolate 3D7)) (Q08210 whole entry, looked up): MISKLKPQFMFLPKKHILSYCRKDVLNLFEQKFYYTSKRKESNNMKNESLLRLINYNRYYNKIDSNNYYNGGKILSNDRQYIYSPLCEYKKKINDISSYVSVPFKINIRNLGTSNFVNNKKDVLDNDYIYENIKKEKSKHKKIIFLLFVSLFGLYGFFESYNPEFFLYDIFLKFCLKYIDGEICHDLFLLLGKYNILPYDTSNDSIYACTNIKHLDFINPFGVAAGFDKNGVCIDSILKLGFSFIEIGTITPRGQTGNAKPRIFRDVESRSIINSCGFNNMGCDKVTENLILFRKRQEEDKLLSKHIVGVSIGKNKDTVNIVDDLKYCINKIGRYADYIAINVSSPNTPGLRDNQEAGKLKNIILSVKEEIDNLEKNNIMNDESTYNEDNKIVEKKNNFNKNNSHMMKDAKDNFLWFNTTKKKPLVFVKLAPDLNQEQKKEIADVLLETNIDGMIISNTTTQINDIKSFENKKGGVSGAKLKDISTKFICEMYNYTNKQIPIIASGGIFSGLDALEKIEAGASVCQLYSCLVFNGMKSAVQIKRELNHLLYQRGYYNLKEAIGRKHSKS
Chain of Homeobox protein Hox-A13 (Mus musculus) (Q62424 whole entry, looked up): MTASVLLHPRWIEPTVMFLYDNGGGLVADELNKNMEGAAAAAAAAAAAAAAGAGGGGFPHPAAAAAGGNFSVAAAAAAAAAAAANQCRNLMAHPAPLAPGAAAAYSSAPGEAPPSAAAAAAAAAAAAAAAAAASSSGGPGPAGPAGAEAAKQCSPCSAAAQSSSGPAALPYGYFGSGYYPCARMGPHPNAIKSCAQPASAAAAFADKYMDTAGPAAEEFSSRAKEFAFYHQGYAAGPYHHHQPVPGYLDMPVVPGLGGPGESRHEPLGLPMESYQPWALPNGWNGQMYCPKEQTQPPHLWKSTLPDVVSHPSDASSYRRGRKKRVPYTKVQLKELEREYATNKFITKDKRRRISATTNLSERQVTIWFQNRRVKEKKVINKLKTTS
Chain of E3 ubiquitin-protein ligase XIAP (Homo sapiens) (P98170 whole entry, looked up, the tested form may be a part): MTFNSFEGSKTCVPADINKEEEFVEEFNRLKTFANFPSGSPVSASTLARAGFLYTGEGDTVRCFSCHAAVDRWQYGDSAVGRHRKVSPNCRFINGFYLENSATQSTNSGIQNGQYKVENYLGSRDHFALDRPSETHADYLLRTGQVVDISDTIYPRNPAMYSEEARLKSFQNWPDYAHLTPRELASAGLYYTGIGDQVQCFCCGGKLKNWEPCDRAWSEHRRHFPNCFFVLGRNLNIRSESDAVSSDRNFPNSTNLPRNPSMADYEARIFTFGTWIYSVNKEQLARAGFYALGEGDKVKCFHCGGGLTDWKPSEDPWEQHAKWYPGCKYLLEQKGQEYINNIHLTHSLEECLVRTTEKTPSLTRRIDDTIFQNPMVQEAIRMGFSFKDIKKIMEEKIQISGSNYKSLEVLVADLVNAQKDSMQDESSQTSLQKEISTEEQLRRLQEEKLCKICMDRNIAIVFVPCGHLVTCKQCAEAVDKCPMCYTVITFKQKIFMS

As for `C[C@@H]1CC[C@@H](C(=O)O)N[C@H]1c1ccc(-c2ccco2)cc1`, the z-score is 0.443 in experiment [1]; -0.319 (inactive) in experiment [2]; 0.603 (inactive) in experiment [3]; -0.151 (inactive) in experiment [5]; -0.0212 (inactive) in experiment [6]; 0.127 (inactive) in [7]. Further, the z-score in experiment [8] was -0.551 (inactive); in experiment [9], 0.285; in experiment [12], -0.25; in [13], -1.59 (inactive). Further, the composite z-score in [4] is 0.268 (inactive); in experiment [10] it was 0.012; in experiment [11] it was 1.06 (inactive); with XIP peptide (Xip251-270), 0.827.

`CCOC(=O)NN=C1C[C@@H](O)[C@@H](O)[C@@H]2[C@@H]3C(=O)N(Cc4ccccc4)C(=O)[C@@H]3CC[C@@H]12`: the z-score in experiment [1] was 0.213; in experiment [2], 0.331 (inactive); in experiment [3] it was -1.17 (inactive); in [5], 0.529 (inactive); in [6], 0.371 (inactive); in experiment [7], 0.199 (inactive). The z-score is -0.951 (inactive) in experiment [8], 0.561 in experiment [9], -0.647 in [12] and -0.411 (inactive) in experiment [13]. The composite z-score in experiment [4] was 0.0897 (inactive); in [10] it was 1.34; in experiment [11], -0.479 (inactive); in the experiment with XIP peptide (Xip251-270), 0.0853.

For the compound `CO[C@@H]1COC(=O)CC=C[C@H](C)COC(=O)[C@H](C)NC(=O)CC=C[C@H]1C`, the z-score in [1] was 0.496; in [2], 0.699 (inactive); in experiment [3], 0.859 (inactive); in experiment [5], -0.531 (inactive); in experiment [6] it was 1.25 (inactive); in [7], 0.365 (inactive). For the same compound, the z-score in experiment [8] was -0.896 (inactive); in experiment [9], 0.74; in experiment [12] it was -0.233; in experiment [13], -0.16 (inactive). Also, the composite z-score is 1.09 (inactive) in experiment [4], -0.0936 in [10], -0.0437 (inactive) in [11] and 0.195 in the experiment with XIP peptide (Xip251-270).

Consider `CCOC(=O)NN=C1C[C@@H](O)[C@@H](O)[C@@H]2[C@@H]3C(=O)N(Cc4ccc5c(c4)OCO5)C(=O)[C@@H]3CC[C@@H]12`, for which the z-score in experiment [1] was 0.321; in experiment [2], -0.143 (inactive); in experiment [3] it was 0.591 (inactive); in experiment [5], 0.246 (inactive); in experiment [6] it was 0.52 (inactive); in [7], 0.69 (inactive). The z-score in experiment [8] was 0.819 (inactive); in experiment [9], 0.457; in [12], 0.132; in experiment [13] it was -0.24 (inactive). Besides, the composite z-score in experiment [4] was -0.225 (inactive); in experiment [10] it was -0.492; in experiment [11] it was 0.483 (inactive); with XIP peptide (Xip251-270), 0.586.

Consider `C=C(C)C(=O)OC[C@@H]1CN2[C@@H](CC[C@@H](C)[C@@H]2c2ccc(Br)cc2)C(=O)O1`, for which the z-score was 0.726 in experiment [1]; -3.12 (inactive) in experiment [2]; 0.155 (inactive) in experiment [3]; 0.936 (inactive) in [5]; 0.361 (inactive) in [6]; 0.513 (inactive) in experiment [7]. For the same compound, the z-score is 0.682 (inactive) in experiment [8], 0.173 in experiment [9], 0.693 in [12] and -3.29 (inactive) in experiment [13]. The composite z-score was 0.187 (inactive) in experiment [4], -0.0326 in experiment [10], 0.0138 (inactive) in [11] and 0.175 with XIP peptide (Xip251-270).

For `CCOC(=O)CCN1C(=O)[C@H]2[C@H]3[C@H](O)[C@H](O)CC(=NNC(=O)OCC)[C@@H]3CC[C@H]2C1=O`, the z-score in experiment [1] was -0.346; in [2] it was -0.762 (inactive); in experiment [3], -0.994 (inactive); in experiment [5], -0.531 (inactive); in [6], -0.382 (inactive); in [7], 0.202 (inactive). Moreover, the z-score is 0.526 (inactive) in experiment [8], -1.74 in [9], 2.07 in experiment [12] and 0.0438 (inactive) in [13]. In addition, the composite z-score in experiment [4] is -0.31 (inactive); in experiment [10], 0.116; in experiment [11], 0.872 (inactive); in the experiment on XIP peptide (Xip251-270) it was 0.466.

Consider `CC(C)=NO[C@@H](C)c1cc(-c2c(C)cc(C)cc2C)no1`, for which the z-score is -0.18 in experiment [1]; -2.48 (inactive) in experiment [2]; 0.672 (inactive) in [3]; 0.499 (inactive) in experiment [5]; -0.395 (inactive) in [6]; -0.328 (inactive) in experiment [7]. The z-score is -2.9 (inactive) in experiment [8], 0.0684 in experiment [9], -0.876 in experiment [12] and 0.387 (inactive) in [13]. In addition, the composite z-score in experiment [4] is -2.98 (inactive); in [10], 0.0251; in experiment [11], -0.386 (inactive); in the experiment on XIP peptide (Xip251-270), 0.303.

With `C[C@@H](c1ccccc1)N1C(=O)[C@H]2[C@H]3[C@H](O)[C@H](O)CC(=O)[C@@H]3CC[C@H]2C1=O`, the z-score in [1] is -0.7; in [2], -1.05 (inactive); in experiment [3], 0.295 (inactive); in [5], 0.377 (inactive); in experiment [6], -2.9 (inactive); in [7], -0.579 (inactive). Further, the z-score in [8] was -0.954 (inactive); in [9] it was -0.62; in [12] it was 0.241; in [13], 0.063 (inactive). The composite z-score in [4] was -1.59 (inactive); in experiment [10], -0.163; in experiment [11], -0.415 (inactive); with XIP peptide (Xip251-270), 0.403.
